A short description of assay [1]: S16 Schwann cell viability assay (CellTiter-Glo assay) (AID 624031).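 Note: cellular ATP luminescence as a viability measure; nearly all actives have a fitted effect of over 70% in size.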 Summed up: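 Native S16 rat Schwann cells, 500-750 cells/well in DMEM with 10% FBS, dosed with compound after overnight culture and incubated 24h at 37 degree Celsius/5% CO2. Viability by CellTiter-Glo luminescence; % activity normalized to no-cell wells and DMSO-treated cells.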
Assay [2] can be described thus: S16 Schwann cell PMP22 intronic element beta-lactamase assay (AID 624044; calls by dose curve; note: nearly all actives have a fitted effect of over 15% in size). Summed up:
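Rat S16 Schwann cells with beta-Lac driven by a PMP22 intronic element, compound-treated 24 h at 37 °C. LiveBLAzer FRET B/G read: 460 nm normalized to potassium clavulanate vs DMSO; 535 nm FRET as viability; concentration-effect curves classified.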

The subject of the next assay is AS120. Kind of assay: qHTS profiling for inhibitors of Plasmodium falciparum proliferation (AID 504749). Note: nearly all actives have a fitted effect of over 60% in size. Note: potency is the fitted concentration of half-maximal effect. Conditions: P. falciparum in erythrocytes, SYBR Green DNA, 72 h; series mostly up to 12.8 µM. Summed up: (§1)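 P. falciparum-infected erythrocytes (0.3% parasitemia, 2.5% hematocrit) incubated with compound 72 h at 37 C, 5% CO2. Parasite DNA detected by SYBR Green after lysis, overnight at room temperature; normalised to 0.29 uM artemisinin and DMSO.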
Background: In qHTS, concentration-response curves come from the screen itself.

The test system of a further assay is CP297. The description is as above. Conditions: P. falciparum in erythrocytes, SYBR Green DNA, 72 h; series mostly up to 12.8 µM. Summed up:
as §1

The subject of another assay is CP329. Described as above. Conditions: P. falciparum in erythrocytes, SYBR Green DNA, 72 h; series mostly up to 12.8 µM. Summed up: as §1
The next assay concerns ECU. Described as above. To be noted: P. falciparum in erythrocytes, SYBR Green DNA, 72 h; series mostly up to 12.8 µM. In outline:
as §1

For another assay, the system named is N140. The description is as above. To be noted: P. falciparum in erythrocytes, SYBR Green DNA, 72 h; series mostly up to 12.8 µM. Summed up: as §1
For another assay, the system named is PAD. The assay is described as above. To be noted: P. falciparum in erythrocytes, SYBR Green DNA, 72 h; series mostly up to 12.8 µM. Summed up:
as §1

The subject of another assay is TAB113. The description is as above. Conditions: P. falciparum in erythrocytes, SYBR Green DNA, 72 h; series mostly up to 12.8 µM. In outline: as §1
Another assay relates to W2. Described as above. Conditions: P. falciparum in erythrocytes, SYBR Green DNA, 72 h; series mostly up to 12.8 µM. In outline: as §1
The subject of a further assay is 3D7. The description is as above. Conditions: P. falciparum in erythrocytes, SYBR Green DNA, 72 h; series mostly up to 12.8 µM. Summed up: as §1
A further assay relates to ATS189. The assay is described as above. Conditions: P. falciparum in erythrocytes, SYBR Green DNA, 72 h; series mostly up to 12.8 µM. In outline:
as §1

In another assay the test system is CP185. Described as above. Conditions: P. falciparum in erythrocytes, SYBR Green DNA, 72 h; series mostly up to 12.8 µM. Summed up: as §1
Another assay relates to CP191. The assay is described as above. To be noted: P. falciparum in erythrocytes, SYBR Green DNA, 72 h; series mostly up to 12.8 µM. Summed up: as §1
For the next assay, the system named is CP237. The assay is described as above. To be noted: P. falciparum in erythrocytes, SYBR Green DNA, 72 h; series mostly up to 12.8 µM. In outline: as §1
The test system of the next assay is CP247. The assay is described as above. To be noted: P. falciparum in erythrocytes, SYBR Green DNA, 72 h; series mostly up to 12.8 µM. Summed up:
as §1

The subject of a further assay is CP256. The description is as above. To be noted: P. falciparum in erythrocytes, SYBR Green DNA, 72 h; series mostly up to 12.8 µM. In outline:
as §1

A further assay deals with CP315. The description is as above. To be noted: P. falciparum in erythrocytes, SYBR Green DNA, 72 h; series mostly up to 12.8 µM. Summed up:
as §1

The subject of a further assay is JCK. Described as above. To be noted: P. falciparum in erythrocytes, SYBR Green DNA, 72 h; series mostly up to 12.8 µM. In outline: as §1
A further assay deals with PC49. The assay is described as above. To be noted: P. falciparum in erythrocytes, SYBR Green DNA, 72 h; series mostly up to 12.8 µM. Summed up: as §1

Consider 6 molecules from PubChem BioAssay (NCATS).

Results filed as inconclusive are left out. Activity calls are given as the source filed them. Unless noted, calls come from the whole dose curve; as a rule, active = well fitted curve in the direction sought with a large enough effect; inconclusive = small, poorly fitted or top-dose-only effect, or another doubt; inactive = no such curve, though single readings can be large; an effect the other way counts as inactive or inconclusive.

In the case of `Clc1ccc(CC[C@H](Cn2ccnc2)Sc2c(Cl)cccc2Cl)cc1`, the molecule was classed as inactive in assay [1]. Further, in assay [2], the Potency result was “inactive”. Further, the Potency with AS120 was 2.24 µM (active); with CP297, 5.1 µM (active); in the assay on CP329, 6.42 µM (active); in the assay on ECU, 3.55 µM (active); with N140 it was 3.16 µM (active); with PAD it was 3.55 µM (active). Moreover, the Potency in the assay on TAB113 was 3.55 µM (active); with W2 it was 2.03 µM (active).

As to `CC(=O)O[C@H]1C[C@@]2(C)[C@H](C[C@@H](O)[C@H]3[C@@]4(C)CC[C@@H](O)[C@@H](C)[C@H]4CC[C@@]32C)C1=C(CCC=C(C)C)C(=O)O`, the outcome in assay [1] was inactive. Moreover, the Potency entry (in assay [2]; in the assay on 3D7; in the assay with AS120; with ATS189; in the assay on CP185; in the assay on CP191) was “inactive” throughout. The Potency result in the assay with CP237, with CP247, in the assay with CP256, in the assay with CP297, in the assay on CP315 and in the assay on CP329 was “inactive” throughout. In addition, the Potency entry in the assay with ECU, in the assay with JCK, in the assay on N140, in the assay on PAD, in the assay with PC49 and in the assay on TAB113 was “inactive” in each case. The Potency entry in the assay on W2 is “inactive”.

For `Cc1ncc([N+](=O)[O-])n1C[C@H](O)CCl`, in [1], the outcome was inactive. Besides, the Potency entry (in assay [2]; with 3D7; in the assay with AS120; in the assay with ATS189; in the assay on CP185; in the assay on CP191) was “inactive” in each case. Moreover, the Potency result with CP237, in the assay with CP247, with CP256, with CP297, with CP315 and with CP329 was “inactive” each time. Further, the Potency entry in the assay on ECU, with JCK, with N140, in the assay with PAD, with PC49 and in the assay on TAB113 was “inactive” in each case. The Potency entry in the assay on W2 was “inactive”.

With `CO[C@@H]1C[C@H](O[C@H]2[C@@H](C)[C@H](O[C@@H]3O[C@@H](C)C[C@@H](N(C)C)[C@@H]3OC(C)=O)[C@H](C)C[C@]3(CO3)C(=O)[C@H](C)[C@H](OC(C)=O)[C@H](C)[C@H](C)OC(=O)[C@@H]2C)O[C@H](C)[C@@H]1OC(C)=O`, the call in [1] was inactive. Moreover, the Potency result (in [2]; in the assay on 3D7; in the assay on AS120; in the assay on ATS189; with CP185; with CP191) was “inactive” throughout. Besides, the Potency result in the assay on CP237, in the assay on CP247, in the assay with CP256, in the assay on CP297, with CP315 and in the assay with ECU was “inactive” each time. Also, the Potency entry in the assay with JCK, in the assay on N140, with PAD, in the assay on PC49 and in the assay on TAB113 was “inactive” in each case.

Regarding `COc1ccccc1OC[C@H](O)CO`, the molecule was classed as inactive in [1]. Also, the Potency result (in assay [2]; with 3D7; with AS120; in the assay on ATS189; with CP185; with CP191) was “inactive” throughout. Also, the Potency result in the assay on CP237, with CP247, in the assay on CP256, in the assay on CP297, in the assay on CP315 and in the assay on CP329 was “inactive” throughout. Besides, the Potency entry with ECU, with JCK, with N140, in the assay on PAD, in the assay on PC49 and in the assay with TAB113 was “inactive” in each case. Moreover, the Potency entry in the assay on W2 was “inactive”.

On to `CC(=O)OCC(=O)[C@@]12OC(C)(C)O[C@@H]1C[C@H]1[C@H]3C[C@H](F)C4=CC(=O)C=C[C@@]4(C)[C@]3(F)[C@H](O)C[C@@]12C`, for which the result in [1] was inactive. Moreover, the Potency entry in the assay with 3D7, with AS120, in the assay with ATS189, in the assay on CP185, in the assay on CP191 and with CP237 was “inactive” each time. Besides, the Potency result with CP247, in the assay with CP256, in the assay on CP297, with CP315, in the assay on CP329 and with ECU was “inactive” each time. The Potency result with JCK, with N140, in the assay on PAD, in the assay on PC49, in the assay with TAB113 and in the assay with W2 was “inactive” each time.
